Holding throughout (assay): NCI-60 one-dose screen, 48 h (100 = growth as untreated, 0 = no growth, -100 = all killed)
For one assay, the system named is HT29 colon. Particulars: 10 µM unless noted.
For a further assay, the system named is SNB-19 CNS. To be noted: 10 µM unless noted.
Another assay deals with U251 CNS. To be noted: 10 µM unless noted.
In another assay the test system is PC-3 prostate. To be noted: 10 µM unless noted.
The subject of the next assay is UACC-62 melanoma. Particulars: 10 µM unless noted.
A further assay relates to LOX IMVI melanoma. To be noted: 10 µM unless noted.
Another assay concerns SK-MEL-28 melanoma. To be noted: 10 µM.
The next assay deals with SK-MEL-2 melanoma. Particulars: 10 µM unless noted.
In another assay the test system is EKVX NSCLC. Particulars: 10 µM unless noted.
The subject of the next assay is SN12C renal. To be noted: 10 µM unless noted.
A further assay relates to UO-31 renal. To be noted: 10 µM unless noted.
The next assay deals with TK-10 renal. To be noted: 10 µM unless noted.
The subject of the next assay is ACHN renal. To be noted: 10 µM unless noted.
The test system of a further assay is CAKI-1 renal. Particulars: 10 µM unless noted.
Another assay has as its system CCRF-CEM leukemia. Particulars: 10 µM unless noted.
Another assay deals with MOLT-4 leukemia. To be noted: 10 µM unless noted.
For the next assay, the system named is SR leukemia. To be noted: 10 µM unless noted.
Another assay has as its system SK-MEL-5 melanoma. Particulars: 10 µM unless noted.
The test system of a further assay is A498 renal. To be noted: 10 µM unless noted.
A further assay concerns SNB-75 CNS. To be noted: 10 µM unless noted.

Results on nine compounds are retold here after PubChem BioAssay (NCI).

SMILES strings stand for the structures. The panel holds about 83,000 compounds, 20% with a hit somewhere; the sample as a whole holds those more often.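 Results are percent growth after 48 hours of single-concentration exposure. 100 means growth as in untreated cells, lower positive values show inhibition; negative values down to -100 show cell death.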 A number with no mark means an inactive call. Activity calls are given as the source filed them. How the source made its calls: active means growth percent below 10; inactive means the rest.

Consider `c1ccc2c(c1)oc1cc3sccc3nc12`, for which the growth is 106% with HT29 colon; 98.3% with SNB-19 CNS; 92% in the assay with U251 CNS; 93.4% in the assay with PC-3 prostate; 94.2% in the assay on UACC-62 melanoma; 96.8% in the assay with LOX IMVI melanoma. Besides, the growth was 109% with SK-MEL-28 melanoma; 95.3% with SK-MEL-2 melanoma; 101% with EKVX NSCLC; 93% in the assay with SN12C renal; 66.6% with UO-31 renal; 135% in the assay with TK-10 renal. For the same compound, the growth in the assay on ACHN renal was 99.5%; in the assay with CAKI-1 renal, 78%; with CCRF-CEM leukemia, 100%; in the assay with MOLT-4 leukemia, 97.7%; in the assay on SR leukemia, 96.5%.
Turning to `Cc1sc2ncn(CC(=O)Nc3ccc(S(N)(=O)=O)cc3)c(=O)c2c1C`, the growth in the assay with HT29 colon was 107%; with U251 CNS, 100%; with PC-3 prostate it was 101%; with SK-MEL-5 melanoma it was 99.3%; in the assay on UACC-62 melanoma, 96.5%; in the assay on LOX IMVI melanoma, 99%. Besides, the growth with SK-MEL-28 melanoma was 110%; in the assay on SK-MEL-2 melanoma it was 106%; in the assay with EKVX NSCLC it was 95.8%; with SN12C renal, 98.6%; in the assay on UO-31 renal, 73.1%; with TK-10 renal, 109%. Also, the growth is 95.4% with CAKI-1 renal; 100% in the assay on A498 renal; 105% in the assay on CCRF-CEM leukemia; 102% with MOLT-4 leukemia; 117% with SR leukemia.
Regarding `O=C(/C=C/c1ccc(C(F)(F)F)cc1)c1ccc(Nc2nc(NCCO)nc(N3CCOCC3)n2)cc1`, the growth in the assay on SNB-75 CNS is 40.1%; with SNB-19 CNS, 39.5%; in the assay with U251 CNS, -51.3% (active); in the assay on PC-3 prostate, 25.3%; in the assay with SK-MEL-5 melanoma, 46.3%; in the assay on UACC-62 melanoma, 56%. The growth is 3.82% (active) with LOX IMVI melanoma; 94.1% in the assay on SK-MEL-28 melanoma; 109% in the assay on SK-MEL-2 melanoma; 65.4% in the assay on EKVX NSCLC; 71.5% with SN12C renal; 48% with UO-31 renal. Further, the growth was 81.8% with TK-10 renal; 36.5% in the assay with ACHN renal; 53.1% in the assay on CAKI-1 renal; 98% in the assay on A498 renal; 10.3% in the assay on CCRF-CEM leukemia; 5.76% (active) in the assay with MOLT-4 leukemia. In addition, in the assay with SR leukemia, the growth is 19%.
For the compound `Cc1[nH]c2ccccc2c(=O)c1CC=C(Cl)Cl`, the growth in the assay on HT29 colon is -59.8% (active); in the assay with SNB-19 CNS, 56.7%; in the assay on U251 CNS, 18.9%; in the assay on PC-3 prostate, 43.6%; in the assay with UACC-62 melanoma, 63.9%; in the assay on LOX IMVI melanoma, 3.09% (active). Also, the growth was 74.8% in the assay on SK-MEL-28 melanoma; 46.2% with SK-MEL-2 melanoma; 48.2% in the assay with SN12C renal; 20.4% with UO-31 renal; 43.4% in the assay with TK-10 renal; 26.8% in the assay with ACHN renal. Moreover, the growth is 45.8% in the assay on CAKI-1 renal; 96.9% in the assay on A498 renal; 21.5% with CCRF-CEM leukemia; 19.3% in the assay on MOLT-4 leukemia; -8.18% (active) in the assay on SR leukemia.
As for `CCCN1C(=O)N(CCC)C2C1NN=c1s/c(=C3\C(=O)N(C(C)C)c4ccccc43)c(=O)n12` (stereo unspecified), the growth with HT29 colon was 18.8%; with SNB-19 CNS it was 47.9%; in the assay with U251 CNS, 48.4%; in the assay with PC-3 prostate, 35.8%; in the assay with UACC-62 melanoma it was 31.5%; in the assay with LOX IMVI melanoma it was 41.1%. Also, the growth in the assay on SK-MEL-28 melanoma is 60.7%; in the assay with SK-MEL-2 melanoma, 49.4%; in the assay on EKVX NSCLC, 51%; with SN12C renal, 65.9%; with UO-31 renal it was 30.9%; in the assay on TK-10 renal, 78.9%. Besides, the growth in the assay on ACHN renal is 23.4%; in the assay on CAKI-1 renal, 31.7%; in the assay on CCRF-CEM leukemia, 45.8%; with MOLT-4 leukemia it was 46.3%; in the assay on SR leukemia, 7.97% (active).
Take `O=C(N=Nc1c(O)[nH]c2ccccc12)c1oc2ccccc2c1CN1CCN(c2ccccc2)CC1`: the growth in the assay with HT29 colon was 15.8%; in the assay with SNB-19 CNS, 18.6%; in the assay with U251 CNS, -22.2% (active); in the assay on PC-3 prostate, -22.2% (active); in the assay on UACC-62 melanoma, 4.02% (active); in the assay on LOX IMVI melanoma, 2.72% (active). Also, the growth is -31.8% (active) in the assay with SK-MEL-28 melanoma; 72.9% in the assay with SK-MEL-2 melanoma; 4.35% (active) with EKVX NSCLC; 11.5% in the assay with SN12C renal; -52.2% (active) in the assay on UO-31 renal; -45.1% (active) in the assay on TK-10 renal. The growth was -85.2% (active) in the assay on ACHN renal; 32.9% in the assay on CAKI-1 renal; 19.7% in the assay on CCRF-CEM leukemia; 30.7% in the assay with MOLT-4 leukemia; 1.67% (active) with SR leukemia.
Turning to `CN1C(=O)N(C)C2Nn3c(s/c(=C\c4ccc(Cl)cc4Cl)c3=O)=NC21` (stereo unspecified), the growth with HT29 colon was 37%; in the assay on SNB-19 CNS it was 64%; in the assay on U251 CNS it was 61.4%; with PC-3 prostate it was 38.9%; in the assay on UACC-62 melanoma, 47.1%; in the assay with LOX IMVI melanoma, 58.3%. Moreover, the growth is 62.1% with SK-MEL-28 melanoma; 89.2% in the assay with SK-MEL-2 melanoma; 65.1% in the assay with EKVX NSCLC; 75.6% in the assay on SN12C renal; 62% with UO-31 renal; 117% in the assay on TK-10 renal. Also, the growth with ACHN renal was 56.6%; with CAKI-1 renal, 48.4%; with CCRF-CEM leukemia, 49%; with MOLT-4 leukemia, 64.1%; with SR leukemia, 35.9%.
With `CCN1C(=O)N(CC)C2C1NN=c1s/c(=C3\C(=O)N(CC(C)(C)C)c4ccccc43)c(=O)n12` (stereo unspecified), the growth was 6.57% (active) with HT29 colon; 33.1% in the assay on SNB-19 CNS; 21% in the assay on U251 CNS; 20.8% in the assay with PC-3 prostate; 36.1% in the assay on UACC-62 melanoma; 38.7% in the assay with LOX IMVI melanoma. Besides, the growth was 64% in the assay with SK-MEL-28 melanoma; 53.6% in the assay on SK-MEL-2 melanoma; 49.6% with EKVX NSCLC; 32.6% in the assay with SN12C renal; 38.9% in the assay with UO-31 renal; 84.3% with TK-10 renal. For the same compound, the growth was 40.7% in the assay with ACHN renal; 38.5% in the assay on CAKI-1 renal; 10.2% in the assay with CCRF-CEM leukemia; 16.3% in the assay with MOLT-4 leukemia; 6.48% (active) with SR leukemia.
Take `CCN1C(=O)N(CC)C2Nn3c(s/c(=C\c4ccccc4F)c3=O)=NC21` (stereo unspecified): the growth in the assay with HT29 colon is 17.4%; in the assay on SNB-19 CNS, 45.5%; in the assay with U251 CNS it was 26.1%; in the assay with PC-3 prostate, 39.6%; with UACC-62 melanoma, 36.7%; with LOX IMVI melanoma, 44.3%. Besides, the growth is 54.2% in the assay on SK-MEL-28 melanoma; 52.8% with SK-MEL-2 melanoma; 38.4% with EKVX NSCLC; 53.5% in the assay on SN12C renal; 65.8% in the assay on UO-31 renal; 87.2% with TK-10 renal. For the same compound, the growth is 50.8% in the assay on ACHN renal; 48.1% with CAKI-1 renal; 43.3% with A498 renal; 34.1% with CCRF-CEM leukemia; 44% in the assay on MOLT-4 leukemia; 24.5% in the assay on SR leukemia.
